Hit rate of the full screen: of about 100,000 compounds, about 1,600 (1.6%) were called active. Inconclusive results (about 3%) are left out. No rule for the calls is given here. Not all results are given here.
Experiment: Confirmatory growth inhibition assay against Mycobacterium tuberculosis H37Rv, potency (AID 1949);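 as to inhibition: bacteria grown 7 days with compound before Alamar blue readout; 0% = untreated bacteria wells and 100% = bacteria with saturating antibiotic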
Settings: M. tuberculosis H37Rv growth inhibition; hits give high values, concentration not given here

Compound	inhibition
O=C(Nc1nc(-c2ccc(F)cc2)cs1)c1cccc2ccccc12	32.4% (inactive)
CCn1c(/C=C/c2ccco2)nc2ccccc21	inactive
COc1ccc(OC)c(N(CC(=O)Nc2ccccc2SC)S(=O)(=O)c2ccccc2)c1	13.5% (inactive)
Cc1ccc(NS(=O)(=O)c2ccc(NS(=O)(=O)c3c(C)cc(C)cc3C)cc2)cc1	inactive
COc1ccc(NC(=O)c2c(NC(=O)c3ccccc3F)sc3c2CCC3)cc1	inactive
CCOC(=O)c1ccc(Oc2nc(NCc3ccccc3)nc(N(C)C)n2)cc1	inactive
COC(=O)CSc1nc(C23CC4CC(CC(C4)C2)C3)cc(C(F)(F)F)c1C#N	1.01% (inactive)
CCn1c(CC(=O)Nc2cccc(OC)c2)nnc1SCC(=O)c1ccc(Br)cc1	inactive
Cc1cccc(NC(=O)c2sc3cccc(Cl)c3c2Cl)c1	inactive
C=CCN(CC=C)CC(O)Cn1c(C)c(C)c2ccccc21 (stereo not drawn)	inactive
CCOC(=O)c1cc(-c2ccccc2)sc1NC(=O)c1ccccc1Br	inactive
O=C(Nc1c(C(=O)N2CCCCCC2)cnn1-c1ccccc1Cl)c1ccccc1Cl	inactive
CCCc1ccc(C(C)NC(=O)c2ccc(C)s2)cc1 (stereo not drawn)	inactive
O=C(NCCc1ccccc1)Nc1cccc2ccccc12	inactive
COCCNCCCCOc1ccc(C)cc1[N+](=O)[O-]	inactive
Cc1ccc(NC(=O)CCc2ccc(S(=O)(=O)NCCc3ccccc3)cc2)cc1C	inactive
CCOC(=O)N1CCN(C(=O)c2ccc(I)cc2)CC1	inactive
CC1=C(C(=O)Nc2ccccc2)C(c2ccc(I)cc2)NC(=O)N1 (stereo not drawn)	inactive
CCOc1cc(CNC(CC)CO)c(Cl)cc1OCC(N)=O (stereo not drawn)	inactive
OCCNc1nc2ccccc2n1-c1ccccc1	1.48% (inactive)
O=C(CCCn1c(=S)[nH]c2ccccc2c1=O)N1CC=C(c2ccccc2)CC1	inactive
Cc1ccc(C(=O)Nc2ccc(C(=O)NCCCC(=O)O)cc2)o1	4.21% (inactive)
CS(=O)(=O)N(CC(=O)Nc1ccccc1Cl)c1cccc([N+](=O)[O-])c1	inactive
O=C1c2ccccc2C(=O)N1c1nnc(Sc2ccc([N+](=O)[O-])c3cccnc23)s1	inactive

Compound	inhibition
OC(c1ccccc1)c1nc2ccccc2n1Cc1cccc(Cl)c1 (stereo not drawn)	inactive
CC(C)c1ccccc1NC(=O)COc1ccc(-c2ccccc2)cc1	inactive
COC(=O)C1C(=O)OC(C)(C)C2CCC(C)CC12 (stereo not drawn)	inactive
COc1ccc(N2C(=O)CC(N3CCN(CC(=O)NC(C)C)CC3)C2=O)cc1 (stereo not drawn)	inactive
CCOC(=O)N1CCN(C(=O)COc2cccc(C)c2C)CC1	inactive
Cc1c(Cl)cccc1N1CC(O)=C(c2nc3ccccc3s2)C1=N	3.11% (inactive)
COC(=O)c1noc(-c2ccc(F)cc2)n1	inactive
O=S(=O)(NCCC1=CCCCC1)c1ccccc1	inactive
O=C1OCCC1Sc1nnc(-c2ccc(Br)cc2)o1 (stereo not drawn)	inactive
CC(=O)Nc1ccc(NC(=O)C(C)Oc2ccc(Cl)c(C)c2)cc1 (stereo not drawn)	inactive
CCOc1ccccc1OCCOCCNCc1ccccc1	inactive
CCN(C(=O)c1ccccc1Br)c1ccccc1C	8.56% (inactive)
Fc1c(F)c(F)c(Cn2ccc(NC(=S)Nc3ccccc3C(F)(F)F)n2)c(F)c1F	inactive
Cc1nc(SCc2cccc(C(=O)O)c2)nc2c1CCCC2	inactive
O=C(O)c1ccccc1-c1nc(-c2ccccc2F)no1	inactive
S=C(NCc1ccccc1)Nc1c(Cl)cccc1Cl	inactive
CC1(C)CC(=O)CC(C)(C)N1OC(=O)c1ccncc1	inactive
CCOC(=O)c1ccc(NC(=O)CSc2nnc(-c3ccccc3Cl)n2CC)cc1	inactive
CCOc1cc(C)c(S(=O)(=O)NCc2cccnc2)cc1C	inactive
COc1cc(S(=O)(=O)NC2CCCCC2)ccc1Cl	inactive
CCOC(=O)c1ccc(COC(=O)c2ccc(C=O)cc2)cc1	2.19% (inactive)
CCn1c(CNC(=O)c2cccs2)nnc1SCC(=O)Nc1ccc(Br)cc1F	inactive
CCc1cccc(C)c1NC(=O)CN(c1cccc(Br)c1)S(C)(=O)=O	inactive
CC(C)CNC(=O)c1ccccc1NC(=O)CCSc1ccccc1	inactive

Compound	inhibition
O=C1C2C3C=CC(C3)C2C(=O)N1CCC(=O)N1c2ccccc2Sc2ccccc21 (stereo not drawn)	inactive
COc1cccc2cc(-c3nnc(SCC(=O)Nc4cccc(SC)c4)n3C)oc12	1.86% (inactive)
CCOc1ccc(N(CC(N)=O)S(=O)(=O)c2ccc(OC)c(OC)c2)cc1	inactive
COC(=O)c1ccc(NC(=O)CN(Cc2ccccc2)S(C)(=O)=O)cc1	inactive
O=S(=O)(c1cccc(S(=O)(=O)N2CCCC2)c1)N1CCCC1	inactive
COc1ccc([N+](=O)[O-])cc1NC(=O)C1CC(=O)N=C(N)S1 (stereo not drawn)	0.16% (inactive)
COc1ccc(N(CC(=O)Nc2ccc(F)cc2F)S(=O)(=O)c2ccc(C)c([N+](=O)[O-])c2)cc1	inactive
O=S(=O)(c1ccccc1)c1ccc(COc2cccc3cccnc23)cc1	1.33% (inactive)
COc1ccc(CNC2C3CC4CC(C3)CC2C4)cc1 (stereo not drawn)	inactive
COC(=O)c1ccc(SC2CCCCC2)c([N+](=O)[O-])c1	inactive
C=CCn1c(COc2ccc(C)cc2OCC)nnc1SCC(=O)Nc1cc(C(F)(F)F)ccc1Cl	1.26% (inactive)
COc1ccccc1CNC(=S)Nc1ccc(OC)c(OC)c1	inactive
Cc1cccc2c(N=NC(=O)c3cccnc3)c(O)[nH]c12	inactive
CC(Sc1ccc(Cl)cc1)C(=O)Nc1ccccc1C(=O)O (stereo not drawn)	inactive
COc1ccccc1OCCCSc1nc2sc(C)c(C)c2c(=O)n1-c1ccccc1	inactive
Cc1cc(C)c(C#N)c(SCC(=O)Nc2sc3c(c2C#N)CCC3)n1	inactive
O=C(NCCSC1CCCCC1)c1ccc(-c2ccccc2)cc1	inactive
CSc1nc(C)c(Oc2ccccc2)c(=O)n1C	8.91% (inactive)
CSc1ccc(-c2nnn(CC(=O)Nc3ccc4c(c3)OCO4)n2)cc1	inactive
COc1cc(/C=C2/SC(=O)N(CC(=O)O)C2=O)cc(OC)c1OC	inactive
CS(=O)(=O)N(CC(=O)NC1CCCCCC1)c1ccccc1F	inactive
CCn1c(SCC(=O)Nc2ccc3c(c2)OCO3)nnc1-c1ccccc1	4.1% (inactive)
CN(c1cccc(NC(=O)c2ccccc2N(Cc2ccccc2)S(=O)(=O)c2ccccc2)c1)S(C)(=O)=O	inactive
Cc1ccc(F)cc1NC(=O)CSc1ccc(Br)cc1	36% (inactive)

Compound	inhibition
O=C(Oc1ccc2c3c(c(=O)oc2c1)CCC3)c1cccc(Cl)c1	inactive
Cc1ccc(-c2csc(NC(=O)CSc3ccc(Br)cc3)n2)cc1	inactive
C=CCOc1ccc(C2C(C(=O)c3cccs3)=C(O)C(=O)N2CCN(CC)CC)cc1OC (stereo not drawn)	inactive
CC(=O)C(C)n1c(=O)oc2ccc(Cl)cc21 (stereo not drawn)	0.0633% (inactive)
Cc1cccc2c1N(C)C(=O)C2(O)CC(=O)c1ccco1 (stereo not drawn)	inactive
Cc1ccc(NC(=O)COc2ccc3c(C)c(Cc4ccccc4)c(=O)oc3c2C)cc1	inactive
CCCCOc1ccc(C2C(C(=O)c3ccco3)=C(O)C(=O)N2CCOC)cc1OC (stereo not drawn)	inactive
CCC(C)n1[nH]c(=O)c2c1NC(=O)CSC2c1ccc(Cl)cc1Cl (stereo not drawn)	2.1% (inactive)
Cc1ccc(S(=O)(=O)N(C)CC(=O)NCCCc2ccccc2)cc1	inactive
Cc1ccc(OCCCCCNCCO)cc1C	inactive
CC(=O)Nc1ccc(S(=O)(=O)Nc2ccc(Cc3ccncc3)cc2)cc1	inactive
COc1cc(OC)cc(C(=O)Nc2ccc(C(F)(F)F)cc2)c1	inactive
CSc1cccc(NC(=O)CCSc2ccc(Cl)cc2)c1	inactive
N#Cc1ccc(Oc2ccc(NC(=O)C3CC=CCC3C(=O)O)cc2)cc1 (stereo not drawn)	inactive
CN(C(=O)CN1C(=O)c2ccccc2C1=O)C1CCCCC1	inactive
COc1ccc(OCCN(C)Cc2ccccc2)cc1	inactive
Cc1cc(S(=O)(=O)N2CCOCC2)ccc1F	inactive
COc1ccc(Cl)cc1S(=O)(=O)Nc1ccccc1C	4.41% (inactive)
CCN(CC)C(=O)c1ccc(NC(=O)c2ccccc2I)cc1	inactive
Cc1cc(=O)oc2cc(Oc3nnnn3-c3ccccc3)ccc12	inactive
CCOc1ccc(NC(=O)Nc2ccc(C)cc2Br)cc1	inactive

Reference: PubChem BioAssay AID1949 (Southern Research Institute, 2009)
